Each structure is given as a SMILES string. A number with no mark means an inactive call. Calls come from the whole dose curve; as a rule, active = well fitted activation curve with a large enough effect in the repeat runs; inconclusive = weak or mixed curves; inactive = flat fitted curve, though single readings scatter. Where a SMILES comes first, the peptide text is derived from it. [ ]: non-standard residue; d: D form. pGlu = O=C1CC[C@@H](C(=O)O)N1
% is set by controls: 0 for no effect and ±100 for the full control effect.

The assay is described as follows: A CellTox Green Cytotoxicity Assay to monitor cytotoxicity in HEK293 cells - 0 hour (AID 1224869). Note: nearly all actives have a fitted effect of over 50% in size. The conditions noted are these: CellTox Green fluorescence; series mostly up to 76.8 µM; cytotoxicity: at the top concentration. In outline:
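Homogeneous no-lysis format: HEK293 cell suspension mixed with CellTox Green reagent, seeded, incubated 5 h at 37 C/5% CO2, then dosed by pintool with compound in DMSO.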
On to `Clc1cc(Cl)c(Cl)nc1Cl`, for which the “cytotoxicity” value was -5.01%.
Consider `C[C@@H]1CCC[C@H](C)N1`, for which the “cytotoxicity” value is -5.71% [at 35.3 µM].
The same measure for `CCOC(=O)OC(C)OC1=C(C(=O)Nc2ccccn2)N(C)S(=O)(=O)c2ccccc21` (stereo not drawn): -3.63% [at 35.3 µM].
Regarding `O=C(O)CC(C(=O)O)S(=O)(=O)O` (stereo not drawn), the “cytotoxicity” value was 1.55%.
As for `[O-][n+]1cccc(CO)c1`, the “cytotoxicity” value is -11.4% [at 35.3 µM].
For `CC(=O)c1ccccc1[N+](=O)[O-]` the value was 2.13%; for `Cc1cccc(C)c1NC(=O)CC12CCCN1CCC2`, 3.4% [at 35.3 µM]; for `OCCCCCO`, -6.11%.
`CC(COc1ccccc1)NN` (stereo not drawn): the “cytotoxicity” value was -2.94% [at 35.3 µM].
Regarding `NS(=O)(=O)Cc1noc2ccccc12`, the “cytotoxicity” value is -10.7% [at 35.3 µM].
The same measure for `Cc1cc(C)c(N=Nc2c(O)c(S(=O)(=O)O)cc3cc(S(=O)(=O)O)ccc23)cc1C`: 0.859% [at 6.97 µM].
For `Nc1c2c(nc3c1CCC3)CCCC2` the value was 1.49% [at 35.3 µM].
`O=S(=O)(O)c1cccc2c(S(=O)(=O)O)cccc12`: the “cytotoxicity” value was 13.7%.
For `CCCCCCCCN1CCCC1=O` the value was 1.27%; for `CNCC(O)c1ccc(O)c(O)c1` (stereo not drawn), -20.4% [at 35.3 µM]; for `O=S(=O)(O)c1cccc(S(=O)(=O)O)c1`, 0.215%.
The same measure for `CCCO[Si](OCCC)(OCCC)OCCC`: -1.45%; for `CC[C@H]1OC(=O)[C@H](C)[C@@H](O[C@H]2C[C@@](C)(OC)[C@@H](O)[C@H](C)O2)[C@H](C)[C@@H](O[C@@H]2O[C@H](C)C[C@H](N(C)C)[C@H]2O)[C@](C)(OC)C[C@@H](C)C(=O)[C@H](C)[C@@H](O)[C@]1(C)O`: -7.05%; for `C=CCCCCCCCCC(=O)OCC`: 4.08%.
For `CO[Si](C)(OC)c1ccccc1` the value was 9.77%; for `C=CCCC(=O)O`, 4.38%.
For the compound `O=Cc1cccc(Br)c1`, the “cytotoxicity” value was 2.2%.
For the compound `CN1C(C)(C)CC(O)CC1(C)C`, the “cytotoxicity” value was 0.522%.
For `C[N+]1(CC2COC(c3ccccc3)(c3ccccc3)O2)CCCCC1` (stereo not drawn) the value was -9.06% [at 15.8 µM].
In the case of `Clc1cc(Cl)cc(Cl)c1`, the “cytotoxicity” value is -1.65%.
The same measure for `CCOC(=O)COC(=O)c1ccccc1C(=O)OCC`: -8.37%; for `CC1=NN(c2cccc(S(=O)(=O)O)c2)C(=O)C1`: 4.81%.
Consider `CN1CCC(=C2c3ccccc3CCc3cccnc32)CC1`, for which the “cytotoxicity” value was 1.01% [at 35.3 µM].
For the compound `Cc1nc(C2CCCCC2)c(-c2ccc(S(N)(=O)=O)c(F)c2)o1`, the “cytotoxicity” value is -9.81% [at 35.3 µM].
In the case of `Nc1ccn([C@@H]2O[C@H](CO)[C@@H](O)C2(F)F)c(=O)n1`, the “cytotoxicity” value was -2.58% [at 35.3 µM].
In the case of `CCCCCCC1CCC(=O)O1` (stereo not drawn), the “cytotoxicity” value is 0.475%.
The same measure for `C=COCC1CCC(COC=C)CC1` (stereo not drawn): -2.2%; for `CC1(C)OC[C@@H](COC(=O)CCc2ccc(OC[C@@H](O)CNCCNC(=O)N3CCOCC3)cc2)O1`: -2.5% [at 35.3 µM]; for `CC(=O)Oc1cccc(C)c1`: -3.67% [at 35.3 µM].
Take `CCC(C(=O)NC(=O)NC(C)=O)c1ccccc1` (stereo not drawn): the “cytotoxicity” value was 1.48% [at 35.3 µM].
Consider `O=C(O)CCCC[P+](c1ccccc1)(c1ccccc1)c1ccccc1`, for which the “cytotoxicity” value is 2.96% [at 35.3 µM].
For `CCCCOCCOC(=O)CCCCCCCCC(=O)OCCOCCCC` the value was -1.4%; for `CCNC(=O)[C@@H]1CCCN1C(=O)[C@H](CCCN=C(N)N)NC(=O)[C@H](CC(C)C)NC(=O)CNC(=O)[C@H](Cc1ccc(O)cc1)NC(=O)[C@H](CO)NC(=O)[C@H](Cc1c[nH]c2ccccc12)NC(=O)[C@H](Cc1cnc[nH]1)NC(=O)[C@@H]1CCC(=O)N1` ([pGlu]HWSYGLRP-NHEt), -0.455% [at 35.3 µM].
